We go through 23 compounds from PubChem BioAssay (Tox21).

Inconclusive results are not listed. Where a call stands in place of a potency, no number is given. The source made the active and inactive calls. Unless noted, calls come from the whole dose curve.
Potency is the fitted concentration of half-maximal effect.

The subject of one experiment is estrogen-related receptor alpha (ERRalpha) with PGC-1alpha coactivator, human. As to the kind of experiment: qHTS assay to identify small molecule antagonists of the estrogen related receptor signaling pathway with the pleiotropic PPARgamma coactivator (PGC) (AID 1224821). Note: nearly all actives have a fitted effect of over 50% in size. The following applies: ERR/PGC reporter cell line, luciferase, antagonist mode; series mostly up to 46.1 µM. The essentials: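 Screening used NTP's PGC/ERR cells, dosed via pin tool with compound in DMSO alongside positive and negative controls. After 18 h at 37 C, One-Glo reagent sat 30 min at room temperature before luminescence detection.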
A general note: qHTS replaces the single test concentration by a dilution series.
For the compound `CC(C)c1ccc2c(c1)c(SC(C)(C)C)c(CC(C)(C)C(=O)O)n2Cc1ccc(Cl)cc1`, the Potency was 20.3 µM (active).

Consider `CCCCS(=N)(=O)CC[C@H](N)C(=O)O` (stereo partly specified), for which the Potency entry is “inactive”.

With `O=Nc1c(-c2c(O)[nH]c3ccccc23)[nH]c2ccccc12`, the Potency result is “inactive”.

For the compound `CCOC(=O)C1=C(C)NC(C)=C(C(=O)OCC)C1c1c(F)c(F)c(F)c(F)c1F`, the Potency was 25.6 µM (active).

With `O=C1NCc2c1c1c3ccccc3[nH]c1c1[nH]c3ccccc3c21`, the Potency entry is “inactive”.

As for `NC[C@@H]1O[C@H](C23CC4CC(CC(C4)C2)C3)Cc2c1ccc(O)c2O`, the Potency result is “inactive”.

For `CN(C)c1ccc(/C=C2\C(=O)Nc3ccccc32)cc1`, the Potency entry is “inactive”.

In the case of `CC(C)C[C@H](NC(=O)[C@@H](O)[C@H](N)Cc1ccccc1)C(=O)O`, the Potency is 6.94 µM (active).

Take `O=C(O)c1cc([N+](=O)[O-])ccc1NCCCc1ccccc1`: the Potency result is “inactive”.

Take `O=C1c2ccccc2-c2n[nH]c3cccc1c23`: the Potency entry is “inactive”.

Consider `OC1(c2ccc(Cl)cc2)CCN(Cc2c[nH]c3ccccc23)CC1`, for which the Potency result is “inactive”.

Take `N#C/C(=C\c1ccc(O)c(O)c1)C(=O)Nc1ccccc1`: the Potency entry is “inactive”.

Turning to `Cc1cc(Cl)ccc1OCCCC(=O)NO`, the Potency entry was “inactive”.

As for `NC(N)=NC(=O)c1nc(Cl)c(N2CCCCCC2)nc1N`, the Potency result is “inactive”.

Take `Cc1nc(N=Nc2cc(S(=O)(=O)O)c3cc([N+](=O)[O-])cc(S(=O)(=O)O)c3c2)c(COP(=O)(O)O)c(C=O)c1O`: the Potency result was “inactive”.

System in a further experiment: not listed separately
As to the kind of experiment: qHTS assay to identify small molecule antagonists of the estrogen related receptor signaling pathway with the pleiotropic PPARgamma coactivator (PGC) cell viability counter screen (AID 1224822; active = well fitted cell-killing curve with a large enough effect in the repeat runs;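 note: viability read after 17.5 h compound exposure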). The following applies: ERR/PGC reporter cell line viability counter screen; series mostly up to 46.1 µM. A digest of the protocol:
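Multiplexed viability counter screen run in PGC/ERR cells treated with compounds for 17.5 h at 37 C; live-cell protease signal measured by CellTiter-Fluor fluorescence.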
As for `Cc1ccc(S(=O)(=O)N[C@@H](Cc2ccccc2)C(=O)CCl)cc1`, the Potency is 26.6 µM (active).

Take `CCCCS(=N)(=O)CC[C@H](N)C(=O)O` (stereo partly specified): the Potency result was “inactive”.

For the compound `COc1cc2c(CCNC(C)=O)c[nH]c2cc1O`, the Potency entry was “inactive”.

In the case of `O=Nc1c(-c2c(O)[nH]c3ccccc23)[nH]c2ccccc12`, the Potency was 13.9 µM (active).

For the compound `C=CC[C@H](N)C(=O)O`, the Potency result was “inactive”.

`COc1cc(OC)cc(-c2cc3cnc(N)nc3nc2NC(=O)NC(C)(C)C)c1`: the Potency entry is “inactive”.

For the compound `COc1ccc(C(=O)/C(Cc2cc(OC)c(OC)c(OC)c2)=C(\C(=O)O)c2ccc3c(c2)OCO3)cc1`, the Potency is 18.8 µM (active).

As to `CC(C)C[C@H](NC(=O)[C@@H](O)[C@H](N)Cc1ccccc1)C(=O)O`, the Potency entry is “inactive”.

On to `COc1cccc(C(=O)NCCN2CCN(c3ccc(Cl)cc3)CC2)c1`, for which the Potency entry is “inactive”.

Turning to `COc1cc(NS(C)(=O)=O)ccc1Nc1c2ccccc2nc2ccccc12`, the Potency is 18.1 µM (active).

As to `C[C@H](O)C(=O)C1=Nc2c(nc(N)[nH]c2=O)NC1`, the Potency entry is “inactive”.
